AC50 and outcome data for 12 compounds are collected here from PubChem BioAssay (EPA / NIEHS).

Assay [1] in a line: ATG_NFI_CIS: Attagene CIS-FACTORIAL HepG2 Assay for human Nuclear Factor I (NFI) (AID 2282989). To be noted: HepG2 cis-regulatory reporter, NFI response element transcription; actives raise or lower the signal. The procedure, abridged: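 Reporter transcription driven by endogenous transcription factors in HepG2 cells; 24 h treatment. Quantitation by labelled RT-PCR fragments on capillary electrophoresis, gain- or loss-of-signal relative to DMSO.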

In assay [2] the target is Myc proto-oncogene protein (Homo sapiens) (UniProt P01106). The assay can be described thus: ATG_Myc_CIS: Attagene CIS-FACTORIAL HepG2 Assay for human Myelocytomatosis (Myc) Proto-Oncogene Transcription Factor (AID 2282990). To be noted: HepG2, Attagene cis-reporter transcription factor activity; actives raise or lower the signal. The gist of the method: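 Cells of the HepG2 human liver line bear multiple cis-driven reporter transcription units. Reporter mRNA after 24 h exposure is reverse-transcribed, amplified, labelled and resolved by capillary electrophoresis, with gain- or loss-of-signal fitting relative to DMSO.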
Myc proto-oncogene protein (Homo sapiens), sequence (P01106 whole entry, looked up): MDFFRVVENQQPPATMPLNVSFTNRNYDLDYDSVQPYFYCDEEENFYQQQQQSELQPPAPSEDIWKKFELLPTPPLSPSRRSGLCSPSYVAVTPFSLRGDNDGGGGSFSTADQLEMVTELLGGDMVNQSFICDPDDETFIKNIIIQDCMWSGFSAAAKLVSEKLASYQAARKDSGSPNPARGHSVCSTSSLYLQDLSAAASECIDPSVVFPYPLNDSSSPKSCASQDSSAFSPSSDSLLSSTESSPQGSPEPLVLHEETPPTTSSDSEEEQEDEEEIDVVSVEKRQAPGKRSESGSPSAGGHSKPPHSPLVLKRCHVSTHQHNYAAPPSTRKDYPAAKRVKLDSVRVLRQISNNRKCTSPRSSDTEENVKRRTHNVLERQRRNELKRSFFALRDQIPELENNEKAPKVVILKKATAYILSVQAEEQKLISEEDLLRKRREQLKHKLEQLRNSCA

The nature of assay [3]: ATG_NF_kB_CIS: Attagene CIS-FACTORIAL HepG2 Assay for human Nuclear Factor Kappa B (NF-kB) (AID 2282991). To be noted: HepG2 Attagene cis-factorial NF-kB reporter mRNA; actives raise or lower the signal. The gist of the method:
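HepG2, transient multi-reporter transfection, cis promoter elements (endogenous TFs). 24 h exposure. Total RNA → RT → PCR → 6-FAM label → HpaI → CE. Gain/loss vs DMSO.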

Assay [4] can be described thus: ATG_NRF2_ARE_CIS: Attagene CIS-FACTORIAL HepG2 Assay for human Nuclear Factor Erythroid 2 Related Factor 2 (NFR2) response to Antioxidant Response Elements (ARE) (AID 2282992).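 On AC50: reporter mRNA level measured by RT-PCR and capillary electrophoresis fluorescence.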 To be noted: HepG2 Attagene ARE/NRF2 reporter, transcription factor activity; actives raise or lower the signal. The gist of the method: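 Transient MRTU transfection of HepG2; 24 h compound exposure; TriZol RNA, RT with oligo(dT), PCR, 6-FAM primer extension, HpaI cut, CE. Bidirectional fit vs DMSO.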

The nature of assay [5]: ATG_Oct_MLP_CIS: Attagene CIS-FACTORIAL HepG2 Assay for human Octamer-Binding Transcription Factor (Oct) (AID 2282993). To be noted: HepG2 Attagene cis-factorial Oct reporter, mRNA; actives raise or lower the signal. The procedure, abridged:
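Transfected HepG2 cells, 24 h treatment. Reporter mRNA quantified by RT-PCR–capillary electrophoresis; bidirectional fitting against DMSO.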

Assay [6] deals with Cellular tumor antigen p53 (Homo sapiens) (UniProt P04637). The assay can be described thus: ATG_p53_CIS: Attagene CIS-FACTORIAL HepG2 Assay for human p53 Transcription Factor (AID 2282994). To be noted: HepG2 p53 cis-element reporter, Attagene mRNA; actives raise or lower the signal. The procedure, abridged: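 HepG2, transient MRTU transfection (cis promoter elements, endogenous TFs); 24 h dosing; RNA isolation, RT-PCR, 6-FAM primer extension, HpaI digest, CE fluorescence; bidirectional fit vs DMSO.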
Cellular tumor antigen p53 (Homo sapiens), sequence (P04637 whole entry, looked up): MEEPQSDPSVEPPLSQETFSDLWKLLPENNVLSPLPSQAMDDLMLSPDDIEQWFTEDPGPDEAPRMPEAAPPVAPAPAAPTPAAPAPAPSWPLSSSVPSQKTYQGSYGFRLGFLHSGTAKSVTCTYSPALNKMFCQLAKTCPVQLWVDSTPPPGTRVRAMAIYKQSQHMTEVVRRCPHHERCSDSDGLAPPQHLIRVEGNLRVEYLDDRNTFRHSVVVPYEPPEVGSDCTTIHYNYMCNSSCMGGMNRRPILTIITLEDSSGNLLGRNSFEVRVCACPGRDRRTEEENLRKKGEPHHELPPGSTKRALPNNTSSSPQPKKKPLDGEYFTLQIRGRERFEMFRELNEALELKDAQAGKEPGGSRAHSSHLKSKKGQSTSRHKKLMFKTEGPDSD

The target in assay [7] is human Peroxisome Proliferator-activated Receptor delta (PPARd), PPARD (gene 5467) (UniProt Q03181). The assay can be described thus: ATG_PPARd_TRANS: Attagene TRANS-FACTORIAL HepG2 Assay for human Peroxisome Proliferator-activated Receptor delta (PPARd) (AID 2283002; active means hit-call score of the fitted dose curve at least 0.9, where 1 is the maximum). The procedure, abridged: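 Cell-based TRANS reporter: HepG2, transient MRTU transfection, 24 h exposure. Readout = reporter mRNA (RT-PCR/CE, 6-FAM). Gain-of-signal fit vs DMSO control.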
human Peroxisome Proliferator-activated Receptor delta (PPARd), PPARD (gene 5467), sequence (Q03181 whole entry, looked up): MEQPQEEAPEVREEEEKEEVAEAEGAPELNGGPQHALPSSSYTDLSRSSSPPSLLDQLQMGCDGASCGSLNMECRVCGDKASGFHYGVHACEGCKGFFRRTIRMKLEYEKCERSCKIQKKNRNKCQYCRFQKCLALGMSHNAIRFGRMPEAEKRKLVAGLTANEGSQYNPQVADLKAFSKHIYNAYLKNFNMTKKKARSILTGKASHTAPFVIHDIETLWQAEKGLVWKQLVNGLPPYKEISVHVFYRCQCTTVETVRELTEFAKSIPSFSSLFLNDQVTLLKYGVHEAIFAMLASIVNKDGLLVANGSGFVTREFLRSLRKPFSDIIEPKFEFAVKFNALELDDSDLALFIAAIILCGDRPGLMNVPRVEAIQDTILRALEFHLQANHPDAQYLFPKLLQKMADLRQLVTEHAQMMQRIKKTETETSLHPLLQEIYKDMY

Assay [8] addresses Peroxisome proliferator-activated receptor gamma (Homo sapiens) (UniProt P37231). The assay can be described thus: ATG_PPARg_TRANS: Attagene TRANS-FACTORIAL HepG2 Assay for human Peroxisome Proliferator-activated Receptor-gamma (PPARg) (AID 2283007; active means hit-call score of the fitted dose curve at least 0.9, where 1 is the maximum). The procedure, abridged: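 Multiplexed reporter transcription units in HepG2, 24 h dosing, reporter transcripts quantified by fluorescent RT-PCR and capillary electrophoresis. Increase over DMSO scored.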

Assay [9] addresses Nuclear receptor subfamily 1 group I member 2 (Homo sapiens) (UniProt O75469). The assay can be described thus: ATG_PXR_TRANS: Attagene TRANS-FACTORIAL HepG2 Assay for human Pregnane X Receptor (PXR) (AID 2283008; active means hit-call score of the fitted dose curve at least 0.9, where 1 is the maximum). The procedure, abridged:
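Read-out is fluorescence of labelled reporter cDNA fragments separated by capillary electrophoresis after RT-PCR and HpaI digestion. Source: HepG2 cells carrying PXR-GAL4/UAS reporter constructs, treated 24 h; activity fitted upward relative to DMSO.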

For assay [10], the target named is human RAR-related Orphan Receptor beta (RORb), RORB (gene 6096) (UniProt Q92753). Briefly: ATG_RORb_TRANS: Attagene TRANS-FACTORIAL HepG2 Assay for human RAR-related Orphan Receptor beta (RORb) (AID 2283010; active means hit-call score of the fitted dose curve at least 0.9, where 1 is the maximum). The procedure, abridged: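 In this TRANS-format test, human HepG2 cells express chimeric NR-Gal4 fusion proteins driving GAL4-UAS reporters. After 24 h dosing, reporter transcripts are measured by fluorescent RT-PCR/capillary electrophoresis, with DMSO as negative control.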
human RAR-related Orphan Receptor beta (RORb), RORB (gene 6096), sequence (Q92753 whole entry, looked up, the tested form may be a part): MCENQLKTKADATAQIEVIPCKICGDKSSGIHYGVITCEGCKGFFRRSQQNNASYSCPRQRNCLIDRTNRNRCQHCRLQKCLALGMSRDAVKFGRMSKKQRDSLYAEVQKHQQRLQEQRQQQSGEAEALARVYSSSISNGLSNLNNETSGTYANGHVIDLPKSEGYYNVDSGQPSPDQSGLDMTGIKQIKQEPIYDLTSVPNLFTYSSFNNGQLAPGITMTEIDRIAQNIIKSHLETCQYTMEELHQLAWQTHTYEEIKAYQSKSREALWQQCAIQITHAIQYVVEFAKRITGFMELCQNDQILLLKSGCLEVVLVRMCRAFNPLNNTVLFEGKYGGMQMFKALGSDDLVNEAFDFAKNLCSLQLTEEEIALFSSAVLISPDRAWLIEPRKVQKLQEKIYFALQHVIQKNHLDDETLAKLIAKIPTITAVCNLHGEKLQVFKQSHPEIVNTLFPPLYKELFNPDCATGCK

Assay [11] concerns the target Retinoic acid receptor alpha (Homo sapiens) (UniProt P10276). Briefly: ATG_RARa_TRANS: Attagene TRANS-FACTORIAL HepG2 Assay for human Retinoic Acid Receptor alpha (RARa) (AID 2283005; active means hit-call score of the fitted dose curve at least 0.9, where 1 is the maximum). The procedure, abridged:
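Reporter transcripts, measured by RT-PCR with fluorescent labeling and capillary electrophoresis after 24 h dosing, reflect activity of an exogenous human RARa–GAL4 fusion in transiently transfected HepG2. Fitted for increase relative to DMSO.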

In assay [12] the target is human Retinoic Acid Receptor gamma (RARg), RARG (gene 5916) (UniProt P13631). The assay can be described thus: ATG_RARg_TRANS: Attagene TRANS-FACTORIAL HepG2 Assay for human Retinoic Acid Receptor gamma (RARg) (AID 2283009; active means hit-call score of the fitted dose curve at least 0.9, where 1 is the maximum). The procedure, abridged:
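HepG2, RARg-GAL4 TRANS system, 24 h exposure; reporter mRNA by RT-PCR + CE fluorescence; increase over DMSO.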

In assay [13] the target is human Retinoic Acid Receptor beta (RARb), RARB (gene 5915) (UniProt P10826). The assay can be described thus: ATG_RARb_TRANS: Attagene TRANS-FACTORIAL HepG2 Assay for human Retinoic Acid Receptor beta (AID 2283004; active means hit-call score of the fitted dose curve at least 0.9, where 1 is the maximum). The procedure, abridged: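 HepG2 cells were transiently transfected with GAL4-UAS reporter units that report activity of exogenous chimeric NR-Gal4 proteins, then exposed to compound for 24 h. Reporter mRNA was quantified by RT-PCR with capillary electrophoresis fluorescence, as gain of signal over DMSO.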
human Retinoic Acid Receptor beta (RARb), RARB (gene 5915), sequence (P10826 whole entry, looked up, the tested form may be a part): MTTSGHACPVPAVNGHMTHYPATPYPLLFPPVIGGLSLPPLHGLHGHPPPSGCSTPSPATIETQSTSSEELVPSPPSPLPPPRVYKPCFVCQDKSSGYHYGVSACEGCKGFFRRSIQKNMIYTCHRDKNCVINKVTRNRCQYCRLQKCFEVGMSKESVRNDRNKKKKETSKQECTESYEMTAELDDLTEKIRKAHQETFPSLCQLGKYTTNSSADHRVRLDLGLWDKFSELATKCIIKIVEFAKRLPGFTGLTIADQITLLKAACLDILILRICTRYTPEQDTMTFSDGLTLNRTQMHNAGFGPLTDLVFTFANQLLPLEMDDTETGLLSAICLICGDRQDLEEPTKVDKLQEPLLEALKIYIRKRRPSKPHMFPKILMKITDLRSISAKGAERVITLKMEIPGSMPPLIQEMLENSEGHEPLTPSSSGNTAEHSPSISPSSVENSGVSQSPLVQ

A short description of assay [14]: BSK_3C_TissueFactor: BioMAP Diversity Plus: 3C Assay for Tissue Factor Biomarker Activity (AID 2282997). To be noted: BioMAP 3C HUVEC, tissue factor biomarker readout; actives raise or lower the signal. The gist of the method:
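HUVEC were treated 24 h, then surface tissue factor measured by ELISA and fitted bidirectionally against DMSO. Parallel SRB total-protein staining assessed overt cytotoxicity at the same time point.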

Assay [15] is described as follows: BSK_3C_uPAR: BioMAP Diversity Plus: 3C Assay for Urokinase-type plasminogen activator receptor (uPAR) Biomarker Activity (AID 2282998). To be noted: BioMAP 3C HUVEC, uPAR biomarker ELISA; actives raise or lower the signal. The gist of the method:
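Readout: ELISA for surface uPAR. System: human umbilical vein endothelial primary cells, 24 h after chemical exposure. Analysis: bidirectional fit, DMSO baseline.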

Assay [16] can be described thus: BSK_4H_Eotaxin3: BioMAP Diversity Plus: 4H Assay for Eotaxin 3 Biomarker Activity (AID 2283000).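 On outcome: CCL26 protein level quantified by ELISA in parallel with SRB cytotoxicity check.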 To be noted: primary human endothelial cells (HUVEC); actives raise or lower the signal. The gist of the method: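 Eotaxin-3 (CCL26) levels were measured by ELISA in HUVEC primary cultures 24 h post-dosing. Gain or loss of signal was fitted in both directions, with DMSO serving as baseline and negative control.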

Read-out in assay [17]: Intercellular Adhesion Molecule 1 (ICAM1), ICAM1 (gene 3383)
Briefly: BSK_3C_ICAM1: BioMAP Diversity Plus: 3C Assay for Intercellular Adhesion Molecule 1 (ICAM1) Biomarker Activity (AID 2283003). To be noted: primary human endothelial cells (HUVEC); actives raise or lower the signal. The gist of the method:
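Human vascular endothelial primary cells, 3C conditions, 24 h treatment. ICAM-1 by ELISA.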

The nature of assay [18]: BSK_3C_Proliferation: Cell Proliferation Assessment in the BioMAP Diversity Plus: 3C Assay (AID 2283006).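 Further: potency may reflect either rise or fall in cell number versus DMSO.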 To be noted: primary human endothelial cells (HUVEC). The gist of the method:
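Proliferation of human vascular endothelial primary cells after 48 h dosing, quantified as SRB-stained protein at 560 nm relative to DMSO.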

The target in assay [19] is human Peroxisome Proliferator-activated Receptor alpha (PPARa), PPARA (gene 5465) (UniProt Q07869). Briefly: ATG_PPARa_TRANS: Attagene TRANS-FACTORIAL HepG2 Assay for human Peroxisome Proliferator-activated Receptor alpha (PPARa) (AID 2283001; active means hit-call score of the fitted dose curve at least 0.9, where 1 is the maximum). The procedure, abridged:
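Reporter transcripts from GAL4-UAS units in transfected HepG2 were quantified 24 h after dosing. Detection used reverse transcription, PCR, fluorescent primer extension and capillary electrophoresis, with DMSO as baseline.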

The structures appear in SMILES notation. “And” between values parts separate entries of the source, which are not always exact repeats. Equal entries are not always repeated. Results filed as inconclusive are left out. Some compounds were tested as several samples or in several runs, with calls that do not always agree. The source made the active and inactive calls. How the source made its calls, unless noted: active means hit-call score of the fitted dose curve at least 0.9, where 1 is the maximum; inactive means score below 0.9.

Peroxisome proliferator-activated receptor gamma (Homo sapiens), sequence (P37231 whole entry, looked up): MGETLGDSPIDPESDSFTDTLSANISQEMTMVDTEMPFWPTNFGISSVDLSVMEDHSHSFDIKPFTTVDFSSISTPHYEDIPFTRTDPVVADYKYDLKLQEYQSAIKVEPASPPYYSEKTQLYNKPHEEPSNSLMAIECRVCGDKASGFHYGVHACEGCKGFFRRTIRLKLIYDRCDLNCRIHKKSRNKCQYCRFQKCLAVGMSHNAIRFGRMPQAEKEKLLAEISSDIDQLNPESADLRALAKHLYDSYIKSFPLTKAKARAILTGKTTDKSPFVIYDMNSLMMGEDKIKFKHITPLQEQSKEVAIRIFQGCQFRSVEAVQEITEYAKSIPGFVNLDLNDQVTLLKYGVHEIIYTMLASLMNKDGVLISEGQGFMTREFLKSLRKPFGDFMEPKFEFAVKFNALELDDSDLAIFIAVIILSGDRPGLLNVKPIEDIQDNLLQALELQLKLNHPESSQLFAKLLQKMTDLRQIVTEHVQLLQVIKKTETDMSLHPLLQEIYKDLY
human Retinoic Acid Receptor gamma (RARg), RARG (gene 5916), sequence (P13631 whole entry, looked up, the tested form may be a part): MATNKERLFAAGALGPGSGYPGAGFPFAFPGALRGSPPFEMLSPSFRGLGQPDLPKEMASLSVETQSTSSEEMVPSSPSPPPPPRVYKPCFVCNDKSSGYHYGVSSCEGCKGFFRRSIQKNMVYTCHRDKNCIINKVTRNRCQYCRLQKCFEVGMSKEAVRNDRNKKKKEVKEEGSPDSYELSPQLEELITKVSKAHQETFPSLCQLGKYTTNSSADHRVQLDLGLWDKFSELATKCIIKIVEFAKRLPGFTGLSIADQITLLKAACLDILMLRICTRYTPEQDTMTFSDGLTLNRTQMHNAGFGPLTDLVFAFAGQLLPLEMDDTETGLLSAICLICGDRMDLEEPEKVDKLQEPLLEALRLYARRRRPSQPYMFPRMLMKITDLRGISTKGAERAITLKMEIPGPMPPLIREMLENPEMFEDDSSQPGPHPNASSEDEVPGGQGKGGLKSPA
Retinoic acid receptor alpha (Homo sapiens), sequence (P10276 whole entry, looked up, the tested form may be a part): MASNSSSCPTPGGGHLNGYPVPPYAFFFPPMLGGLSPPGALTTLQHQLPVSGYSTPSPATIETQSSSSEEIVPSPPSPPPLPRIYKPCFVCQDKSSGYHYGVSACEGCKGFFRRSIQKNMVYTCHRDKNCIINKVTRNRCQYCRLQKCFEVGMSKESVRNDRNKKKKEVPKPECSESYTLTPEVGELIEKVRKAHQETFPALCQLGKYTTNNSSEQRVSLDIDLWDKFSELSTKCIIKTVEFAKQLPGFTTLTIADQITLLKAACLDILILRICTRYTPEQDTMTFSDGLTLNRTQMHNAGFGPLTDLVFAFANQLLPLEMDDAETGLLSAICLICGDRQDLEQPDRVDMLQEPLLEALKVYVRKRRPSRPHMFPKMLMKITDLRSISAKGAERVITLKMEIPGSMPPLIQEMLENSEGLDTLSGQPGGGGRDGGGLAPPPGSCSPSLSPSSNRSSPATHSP
Nuclear receptor subfamily 1 group I member 2 (Homo sapiens), sequence (O75469 whole entry, looked up, the tested form may be a part): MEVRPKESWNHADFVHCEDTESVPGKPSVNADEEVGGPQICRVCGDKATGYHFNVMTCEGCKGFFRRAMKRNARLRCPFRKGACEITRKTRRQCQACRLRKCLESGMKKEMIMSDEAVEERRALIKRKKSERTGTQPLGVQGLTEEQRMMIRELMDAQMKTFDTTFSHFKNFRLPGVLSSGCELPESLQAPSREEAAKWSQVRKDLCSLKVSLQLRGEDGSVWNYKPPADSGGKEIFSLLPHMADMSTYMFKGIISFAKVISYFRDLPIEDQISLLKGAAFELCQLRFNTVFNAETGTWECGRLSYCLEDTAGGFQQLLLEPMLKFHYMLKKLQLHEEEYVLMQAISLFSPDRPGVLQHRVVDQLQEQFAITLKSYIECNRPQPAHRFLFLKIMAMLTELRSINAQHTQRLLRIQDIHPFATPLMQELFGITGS
human Peroxisome Proliferator-activated Receptor alpha (PPARa), PPARA (gene 5465), sequence (Q07869 whole entry, looked up, the tested form may be a part): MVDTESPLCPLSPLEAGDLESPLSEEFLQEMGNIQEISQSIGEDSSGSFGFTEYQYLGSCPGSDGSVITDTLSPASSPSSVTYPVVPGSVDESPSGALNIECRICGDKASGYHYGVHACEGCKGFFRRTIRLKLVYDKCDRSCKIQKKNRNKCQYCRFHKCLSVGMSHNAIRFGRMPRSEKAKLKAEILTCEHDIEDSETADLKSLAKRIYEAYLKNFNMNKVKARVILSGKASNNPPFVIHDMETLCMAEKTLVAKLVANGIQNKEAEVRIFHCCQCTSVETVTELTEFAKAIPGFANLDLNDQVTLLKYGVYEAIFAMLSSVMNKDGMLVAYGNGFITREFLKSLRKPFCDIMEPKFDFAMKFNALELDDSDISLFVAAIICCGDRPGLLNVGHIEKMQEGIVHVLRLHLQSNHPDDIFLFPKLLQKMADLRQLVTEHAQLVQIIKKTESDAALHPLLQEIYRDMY

As a reminder, the AC50 is the midpoint of the concentration-response curve, whichever way the signal moves. Turning to `Nc1cc(Cl)c(-c2cc(Cl)c(N)cc2Cl)cc1Cl`, the AC50 in assay [1] was 17.3 µM (active); in assay [2], 7.12 µM (active); in [4], 12.5 µM (active); in [5] it was 11.1 µM (active); in [8], 14.5 µM (active); in [9], 4.7 µM (active). Moreover, the result in [3], in assay [6], in assay [7] and in assay [10] was inactive.
With `CCOCCOCC`, the result in assay [1], in [2], in [3], in assay [4], in assay [5] and in assay [6] was inactive. In addition, the compound was classed as inactive in assay [8], in [9] and in assay [10].
In the case of `Cc1cc(=O)oc2cc(O)ccc12`, the call in assay [1], in [2], in assay [3], in [4], in [5] and in assay [6] was inactive. The compound was called inactive in assay [7], in assay [8], in [9] and in assay [10]. Also, the AC50 in [9] is 12 µM (active).
For `CCc1cccc(CC)c1N(COC)C(=O)CS(=O)(=O)O`, the compound was called inactive in assay [1], in [2], in assay [3], in assay [4], in [5] and in assay [6]. The result in assay [7], in assay [11], in [8] and in assay [12] was inactive. Besides, the AC50 in assay [9] is 7.05 µM (active).
Turning to `NCc1cccc(CN)c1`, the result in [1], in [2], in assay [3], in assay [4], in assay [5] and in [6] was inactive. Moreover, the call in assay [8] and in assay [9] was inactive.
`CCCC=O`: the outcome in [1], in assay [2], in assay [4], in assay [5], in [6] and in assay [13] was inactive. Besides, the compound was classed as inactive in assay [11], in [9], in [12] and in [10].
Regarding `CCCCCCCCCCCC`, the result in assay [1], in assay [2], in [4], in assay [5], in [14] and in assay [15] was inactive. The outcome in assay [16], in assay [17], in [11], in assay [8], in assay [9] and in assay [12] was inactive. Besides, the AC50 was 30.2 µM (active) in assay [16]; 36.1 µM (active) and 31 µM (active) in assay [18].
Regarding `O=C(O)CN(CCCN(CC(=O)O)CC(=O)O)CC(=O)O`, the compound was called inactive in assay [1], in assay [2], in assay [5], in assay [19], in [7] and in assay [13]. The compound was classed as inactive in assay [11], in assay [12] and in assay [10]. The AC50 in [4] was 6.54 µM (active).
`CCO[Si](C)(C)OCC`: the compound was called inactive in assay [1], in [2], in assay [4], in assay [5], in [7] and in assay [11]. Besides, in assay [9], the call was inactive.
Consider `CC1CNCC(C)O1` (centres undefined), for which the compound was classed as inactive in assay [1], in assay [2], in assay [4], in assay [5], in assay [6] and in assay [19]. In addition, the compound was called inactive in [13], in assay [8], in assay [9] and in [12].
On to `CC1CCC(CO)CC1` (centres undefined), for which the compound was classed as inactive in [1], in assay [2], in assay [4], in assay [5], in assay [7] and in [13]. Moreover, the compound was called inactive in assay [11], in assay [9] and in [10].
As to `CC(C)(C)C1CCCCC1O` (centres undefined), the compound was called inactive in assay [1], in assay [2], in [4], in assay [5], in [6] and in [7]. For the same compound, the compound was called inactive in [13], in assay [9], in assay [12] and in [10].
